High-throughput results (PubChem)
This is a sample that favours compounds with a hit; in the whole collection about 4.1% have one here.
DAX1 inh-1: DAX1 (NR0B1) inhibitors, primary screen, cell-based, HEK293, Gal4-DAX1, luciferase luminescence. Nuclear receptor subfamily 0 group B member 1 (Homo sapiens), P51843. HEK293 Gal4-DAX1 luciferase reporter. inhibition, % at 6.75 µM. 0.99% of 340,000 active;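 active means inhibition above the mean over all tested compounds plus 3 SD, cut at about 4.2% in these data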;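 further: 0% = DAX1-transfected cells with DMSO and 100% = empty-vector control cells with DMSO; inhibition shows as a rise in luminescence from relieved DAX1 repression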
Target sequence (P51843 207-470 limits assumed): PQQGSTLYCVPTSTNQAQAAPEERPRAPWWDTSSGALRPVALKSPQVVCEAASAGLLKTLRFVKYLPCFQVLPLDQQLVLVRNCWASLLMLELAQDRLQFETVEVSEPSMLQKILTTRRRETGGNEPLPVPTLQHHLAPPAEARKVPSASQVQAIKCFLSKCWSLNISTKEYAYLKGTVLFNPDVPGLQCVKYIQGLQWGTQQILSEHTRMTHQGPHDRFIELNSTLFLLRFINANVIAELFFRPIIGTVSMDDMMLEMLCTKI
DAX1 inh-2: DAX1 (NR0B1) inhibitors on StAR promoter, primary screen, cell-based, luminescence, SF-1 (NR5A1), full-length DAX-1 | AID 652010, 2013 | HEK293T StAR-luciferase reporter, SF-1/DAX-1 repression relief | 1.1% of 370,000 active | inhibition, % at 6.8 µM;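 active means inhibition above the mean over all tested compounds plus 3 SD, cut at about 3.6% in these data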;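 further: 0% = DAX-1 cells with DMSO and 100% = cells lacking DAX-1 with DMSO; higher inhibition means more luminescence from relief of DAX-1 repression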
ssDAF-12 act: S. stercoralis DAF-12 nuclear receptor activators, primary screen, cell-based, luminescence, HEK293, GRIP1 co-expression, lit1-tk-luc; HEK293 ssDAF-12/GRIP1 lit1-tk-luc reporter; % of 3 µM dafachronic acid response; activation, % at 6.8 µM; 1% of 370,000 active;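 active means activation above the mean over all tested compounds plus 3 SD, cut at about 0.9% in these data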;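 further: 0% = DMSO-only wells and 100% = 3 µM delta7-dafachronic acid wells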
hcDAF12 agonist: H. contortus DAF-12 nuclear receptor activators, primary screen, cell-based, luminescence, HEK293, lit1-tk-luc reporter; HEK293 hcDAF-12 lit1-tk-luc reporter; 0% DMSO, 100% Δ7-dafachronic acid; activation, % at 6.8 µM; 1.4% of 370,000 active; AID 652067, 2013;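 active means activation above the mean of all tested compounds plus 3 SD, cut at about 5.5% in these data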;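 further: 100% = response to 3 µM Δ7-dafachronic acid high control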
hgDAF12 agonist: H. glycines DAF-12 receptor agonists, primary screen, cell-based, luminescence, HEK293, GAL4 fusion, UAS-luciferase; Nuclear hormone receptor DAF-12 (Heterodera glycines), GAL4 fusion; HEK293 GAL4-hgDAF12 UAS-luciferase reporter, agonist luminescence; normalized to butyrate control; activation, % at 6.8 µM; 1.8% of 370,000 active;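 active means activation above a cutoff set at the mean of all screened compounds plus 3 SD, cut at about 10% in these data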;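 further: 0% = DMSO wells and 100% = sodium butyrate wells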
* marks the source's active call; other numbers are inactive results; / = no result given.

SMILES	DAX1 inh-1	DAX1 inh-2	ssDAF-12 act	hcDAF12 agonist	hgDAF12 agonist
COc1ccc(OCc2cc(C(=O)N3CCCCCCC3)no2)c(Cl)c1	2	2	0	1	6
Cc1nonc1NC(=O)CSc1nnc(N)s1	1	0	0	-1	-1
O=C(Cn1cc2c(n1)CCCCC2)N1CCc2ccccc2C1	0	0	-1	-1	0
O=c1oc2ccc3ccccc3c2cc1-c1nnc(-c2ccccc2)o1	1	1	-1	1	5
Cc1ccc(-c2nc(-c3ccccn3)sc2CC(=O)O)cc1	0	0	-1	-1	6
CC(=O)Nc1ccc(-c2ccc3nnc(C)n3n2)cc1	5.1*	0	-2	1	-3
Cc1ccc(C(=O)OCc2nc3ccsc3c(=O)[nH]2)o1	0	1	0	1	1
COC(=O)c1ccccc1NC(=O)c1cnc2sccn2c1=O	0	1	-1	0	1
COc1ccc(-c2cn3nc4c(nc3n2)CCCC4)cc1	3	1	0	2	5
CC(=O)N1CCC(N(CCN2CCOCC2)C(=S)Nc2ccccc2C)CC1	1	-1	-1	2	-2
Cc1ccc(-c2nc(C3CCCN(S(=O)(=O)c4ccc(C)c(C)c4)C3)no2)cc1 (configuration not stated)	/	3	1.0*	1	7
Cc1nn(-c2ccccc2)c(N)c1N=Nc1ccc(Cl)cc1	3	2	-1	3	18*
O=C(NC1CC1)C1=C[C@@H](c2c[nH]c3ccccc23)C[C@@H](OCc2ccc(CO)cc2)O1	1	0	-1	2	11*
COc1cccc([C@H]2NC(=O)C/C=C/[C@@H](C)[C@@H](c3cccc(OC)c3)NC(=O)C/C=C/[C@H]2C)c1	/	-1	-2	-2	0
O=C1Cc2ccccc2C(=O)N1OCc1ccc(Cl)cc1	-1	0	0.9*	3	-1
Cc1cc(C(=O)N2CCC(CO)(Cc3cccc(C(F)(F)F)c3)CC2)n[nH]1	-1	0	-1	-1	-2
Cn1nc(-c2ccc(Cl)cc2)c2cc(C(=O)N3CCOCC3)sc21	0	-1	0	5	6
COC(=O)[C@@]12CCCCC3=C1N(CCC3)C(=O)[C@H]2CC(=O)NCc1cccs1	/	0	-1	-2	4
O=[N+]([O-])c1ccccc1N=Nc1c(O)[nH]c2ccc(F)cc12	1	3	0	3	7
Cn1c(CC(=O)Nc2ccc(F)cc2)c(Sc2ccccc2)c2ccccc21	0	0	-1	6.5*	0
O=C(/C=C\c1ccc2c(c1)OCO2)CC1(O)C(=O)Nc2ccccc21 (configuration not stated)	2	0	0	2	-2
O=C(c1ccco1)N1CCN(C2CN(C3CCCCC3)S(=O)(=O)C2)CC1 (configuration not stated)	/	3.9*	-1	0	-1
CC1=NN(C(N)=S)C(=O)C1N=Nc1cccc([N+](=O)[O-])c1 (configuration not stated)	6.8*	0	0	0	-1
CCc1ccc2nc(NC(=O)Cn3cnc4ccccc4c3=O)sc2c1	3	1	1.2*	3	5
CCCn1nnc(NC(=O)c2cc3ccccc3o2)n1	5.7*	3	-1	4	9
O=[N+]([O-])c1ccccc1NCc1c(O)ccc2ccccc12	3	0	1.6*	6.3*	-1
C/C(CC(=O)Nc1ccc(Cl)cc1C(F)(F)F)=N\NC(N)=S	/	-1	-1	0	-1
CN=Cc1nc(-c2ccccc2)oc1O	2	2	0	1	8
